Source: PubChem
D2 PAM-1 – HTS Assay for Positive Allosteric Modulators of the Human D2 Dopamine Receptor: Primary Screen for Potentiators. D(2) dopamine receptor (Homo sapiens), P14416. HEK293 T-REx D2, calcium flux, EC20 dopamine potentiation. potentiation, % at 10 µM. 340,000 compounds, 0.34% hits;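 active = potentiation over 3 SD above the plate norm, cut at about 30% in these data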; note: 0% is about no effect
Target sequence (P14416 whole entry, looked up): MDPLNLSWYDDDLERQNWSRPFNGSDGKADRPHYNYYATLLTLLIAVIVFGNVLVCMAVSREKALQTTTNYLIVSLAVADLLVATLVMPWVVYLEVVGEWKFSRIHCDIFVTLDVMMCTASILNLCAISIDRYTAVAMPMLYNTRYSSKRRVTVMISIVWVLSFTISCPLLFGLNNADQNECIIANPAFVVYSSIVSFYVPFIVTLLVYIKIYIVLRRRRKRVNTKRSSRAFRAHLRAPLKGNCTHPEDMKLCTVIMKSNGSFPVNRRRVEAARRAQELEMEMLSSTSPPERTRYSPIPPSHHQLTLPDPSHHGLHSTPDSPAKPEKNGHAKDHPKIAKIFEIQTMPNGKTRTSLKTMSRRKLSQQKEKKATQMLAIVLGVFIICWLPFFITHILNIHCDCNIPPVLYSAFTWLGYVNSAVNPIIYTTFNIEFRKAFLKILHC
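Potentiation of an EC20 dopamine calcium response is measured in a force-coupled, tetracycline-inducible Hek293 Trex D2 line. Compound-only kinetic reads over 180 s flag agonists before dopamine addition.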
D2 ag-1 – Beta-Arrestin HTS for Positive Allosteric Modulators of the Human D2 Dopamine Receptor: Agonists; D(2) dopamine receptor (Homo sapiens), P14416; DiscoveRx PathHunter D2 beta-arrestin, luminescence, 90 min; 100% = 57 uM dopamine signal; activation, % (no concentration beside the values); 360,000 compounds, 0.084% hits; in the data active = activation above about 40%; inconclusive = between about 15% and that limit
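DiscoveRx PathHunter D2 beta-arrestin cells (2,100/well) attached overnight, then compound-stimulated 90 min at 37 C in HBSS/10 mM HEPES/0.1% Tween-20 buffer; beta-galactosidase complementation read by luminescence after 1 h at ambient temperature. Dopamine 57 uM final (EC100) as control.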
D2 ag-2 – HTS Assay for Allosteric Agonists of the Human D2 Dopamine Receptor: Primary Screen for Agonists; 340,000 compounds, 0.53% hits; activation, % at 2 µM; D(2) dopamine receptor (Homo sapiens), P14416; HEK293 T-REx D2 cells, calcium flux agonist mode; AID 485358, 2010;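 active = activation over 3 SD above normal in the single-dose calcium agonist read, cut at about 30% in these data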; note: 0% is about no effect
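Agonism is scored from calcium flux in a force-coupled, inducible HEK293 cell line expressing D2, read kinetically for 180 s after compound addition against dopamine controls.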
D2 PAM-2 – Beta-Arrestin HTS for Positive Allosteric Modulators of the Human D2 Dopamine Receptor: Potentiators | 360,000 compounds, 0.23% hits | potentiation, % (test concentration not listed) | D(2) dopamine receptor (Homo sapiens), P14416 | DiscoveRx D2 beta-arrestin cells, luminescence, 90 min; 100% = 57 uM dopamine signal; in the data active = potentiation above about 50%; inconclusive = mostly about 30% to 49%
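PathHunter beta-arrestin assay in DiscoveRx D2 cells. Compounds were added with an EC20 of dopamine (50 nM final) for 90 min at 37 deg C. Luminescence was read 1 h after detection reagent, with 57 uM dopamine as the EC100 control.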
D2 antag – HTS Assay for Allosteric Antagonists of the Human D2 Dopamine Receptor: Primary Screen for Antagonists; D(2) dopamine receptor (Homo sapiens), P14416; HEK293 TREx D2 cells, calcium flux, dopamine EC80; inhibition, % at 10 µM; 340,000 compounds, 2% hits; in the data active = inhibition above about 30%; inactive = below that, where a call was filed; note: 0% is about no effect
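Calcium flux kinetic readout in an inducible HEK293 TREx D2 line plated overnight at 30 C. After 180 s compound exposure, an EC80 dopamine challenge follows with another 180 s kinetic read to detect antagonism.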
* hit, by the source's call. This is a sample that favours compounds with a hit; in the whole collection about 2.4% have one here.

How did CCCCn1c(SCC(=O)c2ccc(OC)c(OC)c2)nc2cc(S(N)(=O)=O)ccc21 do in these assays?
D2 PAM-1: 3; D2 ag-1: -1; D2 ag-2: 0; D2 PAM-2: 2; D2 antag: 14

What do the screens show for `CCNc1nc(N)c(C(=C(C#N)C#N)c2ccccc2)s1`?
D2 PAM-1: -18; D2 ag-1: -3; D2 ag-2: -1; D2 PAM-2: -39; D2 antag: 45*

What do the screens show for `Cc1nn(CC(=O)NCCCN2CCN(C)CC2)c(=O)c2cc(-c3ccccc3)nn12`?
D2 PAM-1: 30*; D2 ag-1: 2; D2 ag-2: 0; D2 PAM-2: -16; D2 antag: 4

What do the screens show for `Cc1cccn2c(=O)c3cc(C#N)c(=O)n(Cc4cccnc4)c3nc12`?
D2 PAM-1: 1; D2 ag-1: 0; D2 ag-2: 0; D2 PAM-2: -16; D2 antag: 41*

Results for O=C(O)c1ccc2nc3c(nc2c1)-c1ccccc1C3=O ?
D2 PAM-1: 8; D2 ag-1: -5; D2 ag-2: 1; D2 PAM-2: -17; D2 antag: 34*

What do the screens show for `O=C(c1ccccc1)N1CCN(CC(O)COc2cccc3ccccc23)CC1` (stereo unspecified)?
D2 PAM-1: -1; D2 ag-1: 3; D2 ag-2: 2; D2 PAM-2: -26; D2 antag: 6

What do the screens show for `COc1cccc(OC)c1OCCCCN1CCCC1`?
D2 PAM-1: -11; D2 ag-1: 0; D2 ag-2: 0; D2 PAM-2: -31; D2 antag: 3

What do the screens show for `Cn1nc(C(=O)Nc2ccc(Br)cc2)cc1C(=O)Nc1ccc(Br)cc1`?
D2 PAM-1: 4; D2 ag-1: -5; D2 ag-2: 0; D2 PAM-2: -12; D2 antag: 38*

What do the screens show for `CCOC(=O)C1CCCN(c2oc(-c3ccc(F)cc3)nc2C#N)C1` (stereo unspecified)?
D2 PAM-1: 2; D2 ag-1: -3; D2 ag-2: 1; D2 PAM-2: 6; D2 antag: 35*

How did O=C(c1ccc(Cl)cc1)C1CCN(Cc2ccccc2)CC1 do in these assays?
D2 PAM-1: -29; D2 ag-1: -3; D2 ag-2: -1; D2 PAM-2: -78; D2 antag: 81*

How did COc1ccc(Cl)cc1NC(=O)NCC1CCN(C(=O)OC(C)(C)C)CC1 do in these assays?
D2 PAM-1: -33; D2 ag-1: -8; D2 ag-2: -1; D2 PAM-2: -16; D2 antag: 95*

How did Cc1ccc(S(=O)(=O)n2ccc3cccnc32)cc1 do in these assays?
D2 PAM-1: -3; D2 ag-1: -1; D2 ag-2: 1; D2 PAM-2: -8; D2 antag: 37*

What do the screens show for `O=C(NCc1cccnc1)c1cn(-c2ccccc2)nc1-c1ccccc1`?
D2 PAM-1: -26; D2 ag-1: -5; D2 ag-2: -1; D2 PAM-2: -22; D2 antag: 44*

Results for CC(C)c1ccccc1NC(=S)NC1CCN(Cc2ccccc2)CC1 ?
D2 PAM-1: -27; D2 ag-1: -5; D2 ag-2: 1; D2 PAM-2: -14; D2 antag: 96*

Results for CC(=O)N1CCOc2cc(S(=O)(=O)NCc3ccc(C)cc3)c(C)cc21 ?
D2 PAM-1: 1; D2 ag-2: 2

How did CCC(C(=O)NCc1ccco1)n1nc(C)n2c(cc3occc32)c1=O (stereo unspecified) do in these assays?
D2 PAM-1: -3; D2 ag-1: -3; D2 ag-2: 0; D2 PAM-2: -15; D2 antag: -5

Results for C=CCNCCCCOc1c(Cl)cc(C)cc1Br ?
D2 PAM-1: -7; D2 ag-1: -2; D2 ag-2: 0; D2 PAM-2: -5; D2 antag: -10

Results for COc1ccc(CCNC(=O)CSC2=NS(=O)(=O)c3ccccc3N2)cc1OC ?
D2 PAM-1: 3; D2 ag-1: 0; D2 ag-2: 0; D2 PAM-2: -17; D2 antag: -3

How did CC(C)N(Cc1ccccc1)C(=O)C1CCCN(c2ncnc3c2nc2n3CCCCC2)C1 (stereo unspecified) do in these assays?
D2 PAM-1: -9; D2 ag-1: 0; D2 ag-2: -1; D2 PAM-2: -9; D2 antag: 38*

How did CCn1ccc2cc(S(=O)(=O)N3CCC(C(=O)NCCc4ccc(SC)cc4)CC3)ccc21 do in these assays?
D2 PAM-1: -9

What do the screens show for `CCOC(=O)c1ccc(NS(=O)(=O)c2c(C)[nH]c(C)c2C(=O)N2CCCCC2)cc1`?
D2 PAM-1: -6; D2 ag-1: -2; D2 ag-2: 1; D2 PAM-2: 7; D2 antag: 69*

What do the screens show for `CCOc1ccccc1CN1CCc2nc(N3CCN(c4ccccc4F)CC3)ncc2C1`?
D2 ag-2: 3

How did CC(=O)Oc1ccc(Cn2c(C)c(C(=O)NCCC#N)sc2=O)cc1 do in these assays?
D2 ag-1: -3; D2 PAM-2: 1

Results for Cn1nnnc1SCC(=O)N1CCc2ccccc21 ?
D2 PAM-1: -1; D2 ag-1: -1; D2 ag-2: 0; D2 PAM-2: -7; D2 antag: 3

How did N/C(=N\OC(=O)N1c2ccccc2Sc2ccccc21)c1ccccc1 do in these assays?
D2 PAM-1: 2; D2 ag-1: 5; D2 ag-2: -1; D2 PAM-2: 5; D2 antag: -2

What do the screens show for `Cc1ccc(C2CCN(C(=S)Nc3cccc(C)c3)C2)cc1` (stereo unspecified)?
D2 PAM-1: 75*; D2 ag-1: -3; D2 ag-2: -1; D2 PAM-2: -12; D2 antag: 8

How did CCN(CC)CCN(C(=O)c1ccc2c(c1)CCCC2)c1nc2ccc(F)cc2s1 do in these assays?
D2 PAM-1: -16; D2 ag-1: 2; D2 ag-2: -1; D2 PAM-2: -18; D2 antag: 17

What do the screens show for `CN(C)S(=O)(=O)c1cccc(C(=O)NCCOC(=O)c2cc(F)c(F)cc2Cl)c1`?
D2 PAM-1: 14; D2 ag-1: 2; D2 ag-2: 0; D2 PAM-2: -6; D2 antag: 34*

How did Fc1ccc(-c2csc(N3CCOCC3)n2)cc1 do in these assays?
D2 PAM-1: 6; D2 ag-1: -1; D2 ag-2: -2; D2 PAM-2: -2; D2 antag: -1

What do the screens show for `O=C(Nc1ccc(Br)cc1)c1ccc2ncsc2c1`?
D2 PAM-1: -27; D2 ag-1: 1; D2 ag-2: 0; D2 PAM-2: -13; D2 antag: 36*
